Assay results as given in PubChem BioAssay AID434973 (Sanford-Burnham Center for Chemical Genomics, 2010).
Hit rate of the full screen: of about 330,000 compounds, about 4,900 (1.5%) were called active. This excerpt belongs to a sample that is enriched for actives. A number with no mark means an inactive call.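 Rule for the calls: active = inhibition above about 50% at the single test dose (limit read from the data); inactive = the rest.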

Target: Sentrin-specific protease 7 (Homo sapiens) (UniProt Q9BQF6)
Test: SENP7 protease inhibitors, primary screen, biochemical, luminescence, uHTS (AID 434973);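 note: plate controls were DMSO with enzyme for no effect and no enzyme buffer wells for full effect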
Conditions: recombinant SENP7, Z-RLRGG-aminoluciferin luminescence, 40 min; at 5 µM; active compounds read high

Structure (SMILES) | inhibition
Cc1c(Cl)cccc1NC(=O)NCCCN1CCCC1=O | -2.59%
CCCCN(C(=O)C1CCC1)c1c(N)n(Cc2ccccc2)c(=O)[nH]c1=O | 5.98%
Clc1ccc(C2=CSC3=Nc4cccc5cccc(c45)N23)cc1 | 51.9% (active)
CCOC(=O)c1cnc2[nH]c3ccccc3n2c1=O | 83.7% (active)
CCOc1ccc(S(=O)(=O)Nc2ccncc2)c(C)c1C | -7.98%
Cc1cc(NC(=O)C(C)SCC(=O)Nc2ccccc2N2CCCCC2)no1 (stereo unspecified) | 7.37%
CC(=O)c1cccc(NC(=O)COc2ccc(S(=O)(=O)N3CCOCC3)cc2)c1 | 3.63%
C/C(=N\NC(=O)c1ccoc1C)c1ccccc1O | 51.5% (active)
O=C1/C(=C/c2cccs2)CCc2ccccc21 | 97.7% (active)
Cc1cc(=O)oc2c(C)c(OCC(=O)NCCc3ccc(S(N)(=O)=O)cc3)ccc12 | 7.75%
COc1ccc(CNC(=O)CN(Cc2ccccc2Cl)C(=O)c2csnn2)cc1 | -0.595%
CN(Cc1ccccc1)C(=O)c1cccc(C(=O)N(C)Cc2ccccc2)c1 | 0.789%
O=C(c1ccco1)N1CCN(C(=O)c2cc(-c3ccccc3F)no2)CC1 | 4.1%
COc1cc(C(=O)OC2CCOC2=O)c([N+](=O)[O-])cc1OC (stereo unspecified) | -1.58%
CCNc1nc(N)nc(-c2cc(Cl)ccc2OC)n1 | 3.35%
O=C(CCc1nc2sc3c(c2c(=O)[nH]1)CCCC3)NCC(=O)Nc1ccccc1Br | 2.2%
O=C(c1ccc(CS(=O)(=O)c2ccccc2)o1)N1CCN(c2ccccc2)CC1 | -0.219%
Cc1occc1C(=O)Nc1cccc(Cn2cccn2)c1 | 8.79%
COc1cc2ccccc2cc1C(=O)Nc1nc(C)c(C(C)=O)s1 | -4.32%
O=C(O)/C=C/C(=O)NNc1ccc([N+](=O)[O-])cc1 | 81.7% (active)
CCOC(=O)CSc1nnc(NC(=O)C2CC(=O)N(c3ccc(F)cc3)C2)s1 (stereo unspecified) | -6.57%
O=C(N/N=C/c1ccc2c(c1)OCO2)C(=O)N1CCCC1 | 4%
CCNc1nc(N)nc(Oc2ccc(OCC)nn2)n1 | 73.1% (active)
CC(=O)Oc1ccc2c(=O)oc(-c3ccc([N+](=O)[O-])cc3)nc2c1 | 97.5% (active)
CNC(=O)c1sc(NCc2ccccc2OC)nc1C | 6.9%
Cn1c(COc2ccc(Cl)cc2)nc2ccccc2c1=O | -3.98%

Structure (SMILES) | inhibition
O=C1c2ccccc2C(=O)N1CCC#Cc1ccc2cc(C3(O)CCCCC3)oc(=O)c2c1 | 2.91%
O=C(Nc1ccccc1)Nc1nc2ccccc2s1 | 66% (active)
COc1cc(Cl)c(C)cc1NC(=O)CN1CCCCCC1 | 7.89%
O=C1C(=O)N(CCN2CCOCC2)C(c2cccc(Cl)c2)/C1=C(/O)c1ccc2c(c1)OCO2 (stereo unspecified) | 0%
O=C(Nc1cccnc1Cl)c1cc(-c2ccccc2O)on1 | 52% (active)
Cc1ccc(-n2[nH]c(C)c(/C=N/NC(=O)c3cccc([N+](=O)[O-])c3)c2=O)cc1C | -1.05%
CN(C(=O)Nc1ccc(Cl)cc1)n1cnc2ccccc2c1=O | -9.71%
CC(OC(=O)CN1C(=O)c2ccccc2C1=O)C(=O)c1ccccc1 (stereo unspecified) | 5.15%
COc1ccc(NC(=O)c2ccco2)cc1NC(=O)c1ccc(C#N)cc1F | 1.99%
CSCCC(NC(=O)C1CCC(C)CC1)C(=O)NCc1ccco1 (stereo unspecified) | 0.735%
COc1cc(C(=O)NCC2(c3ccccc3)CCCC2)ccc1OC(C)C | 11.3%
CN(C(=O)CSc1nncc2ccccc12)C1CCCCC1 | -7.84%
Nc1nc(SCc2cccc(Br)c2)n[nH]1 | 0.492%
CCNC(=O)CC1C(=O)N(c2ccc(F)cc2)C(=O)N1CCc1sccc1C (stereo unspecified) | 7.13%
Cc1ccc(C(=O)Nc2ccc(NC(=O)c3cccs3)cc2)c(C)c1 | -5.29%
Cc1ccn2c(=O)c(C(=O)NCCC3=CCCCC3)c(O)nc2c1 | 9.74%
Cc1c(Cl)c([N+](=O)[O-])nn1CCCC(=O)NC(C)c1ccccc1 (stereo unspecified) | -0.959%
O=C(c1ccc(=O)oc1)N1CCC(C(O)(c2ccccc2)c2ccccc2)CC1 | -5.43%
Fc1ccccc1/C=N/Nc1cc(N2CCCCC2)ncn1 | 69.8% (active)
CSCCNCc1cn(-c2ccc(F)cc2F)nc1-c1ccccc1C | 8.28%
O=C(NCCc1cccc(F)c1)C1CCCN(c2nc3ccccc3s2)C1 (stereo unspecified) | 7.46%
Cc1ccnc(NC(=O)c2ccoc2C)c1 | 71.9% (active)
CCCCN(CC)C(=O)c1ccccc1Oc1ccccc1 | 6.13%
COc1cc(C#Cc2ccc3cc(CCCO)oc(=O)c3c2)cc(OC)c1 | 79.7% (active)
COc1ccccc1OCc1ccc(C(=O)NC(C)c2ccccc2)o1 (stereo unspecified) | -1.75%
CC(C)(C)NC(=O)c1ccc(Cn2cc(C(F)(F)F)ccc2=O)cc1 | -6.25%

Structure (SMILES) | inhibition
Cc1ccc(NC(=O)CN(C)CC(=O)Nc2cccc(F)c2)cc1[N+](=O)[O-] | -3.97%
COc1ccc2c(CC(=O)OCC(=O)Nc3ccccc3[N+](=O)[O-])coc2c1 | -12%
COc1ccc(C2C(C(C)=O)=C(O)C(=O)N2CCc2c[nH]c3ccccc23)cc1 (stereo unspecified) | 0.562%
CCOc1ccccc1NC(=O)c1cccnc1 | -1.12%
O=C(c1ccccc1F)N(Cc1ccccc1)Cc1ccccc1 | -9.2%
CC1(C)CC(=O)C(C=NCCN2CCN(C(=S)Nc3cccc(Cl)c3)CC2)=C(O)C1 | -11.9%
O=C1/C(=C/c2cccs2)SC(=S)N1C1CCS(=O)(=O)C1 (stereo unspecified) | 0.763%
Cn1c(CCN2CCCCCC2)nc2cc(NC(=O)Nc3ccccc3)ccc21 | 10%
O=C(CC(O)(C(F)(F)F)C(F)(F)F)Nc1ccc(Cl)c(Cl)c1 | 2.83%
CCOc1ccc(N2C(=O)/C(=C/c3ccc(C)o3)N(C)C2=S)cc1 | 6.54%
O=C(Nc1nnc(C2CC2)s1)c1ccccn1 | 57.4% (active)
CC(C)CCNC(=O)c1ccc2c(Cl)c3c(nc2c1)CCC3 | 84.1% (active)
O=c1c(-c2ccccc2)coc2cc(O)ccc12 | 66.2% (active)
Cn1ncc(N2CCN(S(=O)(=O)c3ccc(Br)cc3)CC2)c(Cl)c1=O | -5.83%
c1ccc2[nH]c(-c3nc4ccccc4[nH]3)nc2c1 | 99.5% (active)
CCN(CC)CCCNC(=O)COc1ccc2oc3c(c2c1)CCCC3 | 3.16%
Cc1ccc(-c2cn(S(=O)(=O)c3cccc([N+](=O)[O-])c3)nc2N)cc1 | 1.39%
NC(=O)CSc1nnc(NC(=O)c2ccc3ccccc3c2)s1 | -4.32%
CN(c1ccccc1)S(=O)(=O)c1ccc(Cl)c(C(=O)OCC(=O)N2CCOCC2)c1 | 3.02%
Cc1cc(N/C=C\C(=O)c2ccc(Cl)c(Cl)c2)no1 | 10.2%
C=C(Cl)COC(=O)C1C2C=CC(C2)C1C(=O)O (stereo unspecified) | -1.65%
COc1ccc(NC(=O)c2sccc2SCC#N)cc1 | 7.98%
COc1cccc(C(=O)Nc2nnc(S(=O)(=O)N3CCCCC3)s2)c1 | 11.4%
Cc1ccccc1Nc1c([N+](=O)[O-])ccc2nonc12 | -0.26%
CN(CCO)c1ccc(/C=N/Nc2nncc3ccccc23)cc1 | 93% (active)
O=C(OCc1ccccc1F)c1ccc2c(c1)OCCO2 | 84.2% (active)

Structure (SMILES) | inhibition
CCOC(=O)c1sc(NC(=O)c2sc(C)nc2C)nc1C | 31.9%
O=C(CN1C(=O)NC2(CCCC2)C1=O)NCC1CCCO1 (stereo unspecified) | 4.93%
O=C(Cn1c(COc2ccccc2)nc2ccccc21)Nc1cc(Cl)c(Cl)cc1Cl | -0.0494%
CCCCN(C(=O)C1=NN(c2cc(C)ccc2C)C(=O)CC1)c1c(N)n(CCC)c(=O)[nH]c1=O | 1.8%
Nc1ccc(-c2nnc(-c3ccccc3)o2)cc1 | 49.9%
COCCNc1cc(-c2ccccc2)nc2cc(-c3cccc(F)c3)nn12 | -7.71%
CN(C)c1cc(-c2ccc(F)cc2)oc(=O)c1Cl | 5.73%
O=C(O)c1cccc(N=NN2CCCCCC2)c1 | 77.8% (active)
CNc1[nH]ncc1[N+](=O)[O-] | 3.45%
CC(C)C1C2=C(CC(C)(C)CC2=O)ON1c1ccccc1 (stereo unspecified) | 3.53%
CCc1noc(C)c1C(=O)N1CCN(S(=O)(=O)c2cccc(C(F)(F)F)c2)CC1 | 0.961%
COc1ccc(/C(C)=N/N2CCOCC2)c(O)c1 | 9.39%
O=C(NC(=S)N1CCN(Cc2ccccc2)CC1)c1ccccc1 | 2.02%
Cc1ccc2sc(NNC(=O)c3ccc4c(c3)OCCO4)nc2c1C | 2.93%
COc1ccc2cc(C(=O)C3CCCN(C(=O)c4sc(C)nc4C)C3)ccc2c1 (stereo unspecified) | -3.44%
COC(=O)C1=C(C)NC(=O)/C1=C/c1ccc(CNS(=O)(=O)c2ccc(C)cc2)o1 | -2.86%
O=C(O)c1ccccc1NC(=S)NC(NC(=O)c1ccccc1[N+](=O)[O-])C(Cl)(Cl)Cl (stereo unspecified) | 14%
CCCCN=C(N)/C(C(=O)OCC)=C(\O)c1ccc(OC)cc1 | 13.1%
CCc1ccc2oc(-c3ccc(N)cc3)nc2c1 | 97.1% (active)
COc1c(F)c(F)c(-c2csc(N)n2)c(F)c1F | -8.1%
CN1C(=O)/C(=N/OC(=O)c2ccccc2Br)c2ccccc21 | 4.98%
O=C(COC(=O)c1ccccn1)NNC(=O)c1ccc([N+](=O)[O-])cc1 | 4.18%
O=C(CC1C(=O)NCCN1CC(c1ccccc1)c1ccccc1)NCCc1cn[nH]c1 (stereo unspecified) | -0.769%
